The results in this text go back to the supplement of paper PMC6763611.

The first assay concerns Plasmodium falciparum NF54. The assay can be described thus: growth inhibition relative to untreated control; higher = more inhibition. The note with it: 1 µM; MM + chorismate end-products (CM screening medium); 72 h. In outline:
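In dark 96-well half-area plates, each well held 100 μL of P. falciparum NF54 ring-stage culture at 1% parasitemia and 1% hematocrit. The cultures received a single test-compound dose of 5 μM or 1 μM and were kept at 37 °C for 72 h, in minimal RPMI either plain or enriched with folate (2.2 μM), pABA (7.3 μM), pHBA (7.3 μM), tyrosine (111 μM), phenylalanine (90 μM) and tryptophan. SYBR Green staining gave growth inhibition, expressed against untreated wells, with uninfected erythrocytes serving as the background.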
As to `CN1CCN(S(=O)(=O)c2ccc(-c3ccc4c(Nc5ccc6nn[nH]c6c5)ccnc4c3)cc2)CC1`, the growth inhibition was found to be 89.7%.
Same read-out and setting: to `Nc1nccc2ccc(-c3ccc4nccn4c3)cc12` belongs over 100%.
The same measure, in the same setting: to `Cc1ccc(S(=O)(=O)n2cc(-c3ccnc(N)c3)c3cc(Br)cnc32)cc1` belongs 95.2%.
The same measure, in the same setting: to `CC[C@@H]([C@H](C)O)n1ncn(-c2ccc(N3CCN(c4ccc(OC[C@@H]5CO[C@@](Cn6cncn6)(c6ccc(F)cc6F)C5)cc4)CC3)cc2)c1=O` belongs 45.5%.
Regarding `NC(=O)c1cc(Br)ccc1OCCOc1ccccc1`, the growth inhibition was 14.5%.
The same measure, in the same setting: to `CC1=Nc2ccc(Cl)cc2C(O)(c2ccc(C)cc2)N1CCN1CCCCC1` (stereo unspecified) belongs 99.9%; to `O=C(c1[nH]nc2c1CCCC2)N1CCN(Cc2ccc3c(c2)OCO3)CC1`, under 0%; to `CS(=O)(=O)Cc1nc2ccccc2oc1=O`, under 0%.
On the same count and under the same terms, to `CC(=O)OCC1OC([S-])C(OC(C)=O)C(OC(C)=O)C1OC(C)=O.CCP(CC)CC.[Au+]` (stereo unspecified) belongs 84.8%; to `Cc1ncc(-c2ccnc(Nc3ccc(S(C)(=O)=O)cc3)n2)n1C(C)C`, 67%.
Same read-out and setting: to `NCCC(O)C(=O)N[C@@H]1C[C@H](N)[C@@H](OC2O[C@H](CN)[C@@H](O)[C@H](O)[C@H]2O)[C@H](O)C1OC1O[C@H](CO)[C@@H](O)[C@H](N)[C@H]1O` (stereo partly specified) belongs 46%.
In the case of `COC(=O)Nc1nc2cc(C(=O)c3ccccc3)ccc2[nH]1`, the growth inhibition was 12%.
Same read-out and setting: to `COc1ccc(-c2nnc3ccc(-c4cccc(C(C)C)c4)cn23)cc1OC` belongs 9.51%; to `CN(C(=O)c1cc2c(-c3cncnc3)cccc2[nH]1)c1ccccc1`, 48.7%; to `Cc1noc(C)c1COc1cccc(C(=O)N=c2[nH]cccc2C)c1`, under 0%.
`O=C(NC1CC1)c1ccc(N2CCOc3ccc(Cl)cc32)s1`: the growth inhibition turned out to be 91%.
Still for that read-out and setting: to `N#CCN(CCCCN1CCN(c2ccc(F)cc2)CC1)C(=O)OCc1ccccc1` belongs 20.2%; to `O=C(Nc1nnc(S)s1)c1cc(Br)ccc1Cl`, 31.8%; to `O=C(NC1CCCCC1)N1CCN(Cc2ccc3c(c2)OCO3)CC1`, under 0%.
Same read-out and setting: to `COc1cc(Br)cc2cc(C(=O)Nc3cccc(C(F)(F)F)c3)c(=O)oc12` belongs 11.9%; to `Cc1c[nH]c(CCNC(=O)c2cc(-c3ccc(Cl)cc3)cs2)n1`, over 100%; to `COc1cc(OC)cc(C(=O)NCC2Cc3cc(Cl)cc(-c4ccncc4)c3O2)c1` (stereo unspecified), 91.9%.
`CC(=O)N1CCc2cc3nc(C)cc(C)c3cc21`: the growth inhibition was found to be 13.3%.
For the compound `Cc1cc(C(=O)Nc2ccc(-c3ccccc3)cc2)no1`, the growth inhibition amounted to 96.4%.
Same read-out and setting: to `CC(=O)NC[C@@H]1CN(c2ccc(N3CCOCC3)c(F)c2)C(=O)O1` belongs 18.8%; to `CS(=O)(=O)N1CCC(Cn2nc(Cc3cccc4ccccc34)c3c(N)ncnc32)CC1`, 41.5%.
Same read-out and setting: to `COc1ccc(-c2nc(-c3cccc(NC(=O)Cc4ccc(F)cc4)c3)no2)cc1OC` belongs 46.5%; to `Cc1nn(C(=O)Nc2cccc(C(F)(F)F)c2)c(C)c1Sc1ncccn1`, 0.416%; to `O=C1[C@@H](Oc2ccccc2)[C@@H](c2ccc(Cl)cc2)N1CCn1cnc2c(NCc3ccccc3)ncnc21`, under 0%.
For `CC(C(=O)N1CCCC1)N1CCN(S(=O)(=O)c2ccc(C(C)(C)C)cc2)CC1` (stereo unspecified), the growth inhibition was found to be 37.6%.
For `NC(=O)c1cc(-c2ccsc2)ccc1OCCOc1ccccc1`, the growth inhibition worked out at 18.1%.
As for `CC(=O)NCC1CN(c2ccc(-c3ccc(CNCc4cn[nH]n4)cc3)c(F)c2)C(=O)O1` (stereo unspecified), the growth inhibition turned out to be 4.9%.
Still for that read-out and setting: to `Nc1cccnc1Nc1ccc(Cl)cc1` belongs 32%; to `Cc1ccc(C(=O)Nc2ccc(S(=O)(=O)O)c3cc(S(=O)(=O)O)cc(S(=O)(=O)O)c23)cc1NC(=O)c1cccc(NC(=O)Nc2cccc(C(=O)Nc3cc(C(=O)Nc4ccc(S(=O)(=O)O)c5cc(S(=O)(=O)O)cc(S(=O)(=O)O)c45)ccc3C)c2)c1`, under 0%.
Regarding `COc1ccc(-c2nn(C(C)C)c3ncnc(N)c23)cc1OC`, the growth inhibition came to 86.7%.
The same measure, in the same setting: to `O=C(CN1CCOCC1)Nc1ccc2ncnc(Nc3ccc(OCc4cccc(F)c4)c(Cl)c3)c2c1` belongs 2.86%.
Same read-out and setting: to `c1ccc(Oc2ccc(-c3cc(CN4CCOCC4)[nH]n3)cc2)cc1` belongs 0.894%; to `Clc1ccc(CCNc2cc(-c3ccccc3)nc3ncnn23)cc1`, under 0%.

The same assay, now with this note: 1 µM; minimal medium (MM); 72 h.
`CN1CCN(S(=O)(=O)c2ccc(-c3ccc4c(Nc5ccc6nn[nH]c6c5)ccnc4c3)cc2)CC1` returned a growth inhibition of over 100%.
Take `Nc1nccc2ccc(-c3ccc4nccn4c3)cc12`: the growth inhibition was over 100%.
Same read-out and setting: to `Cc1ccc(S(=O)(=O)n2cc(-c3ccnc(N)c3)c3cc(Br)cnc32)cc1` belongs over 100%.
Regarding `CC[C@@H]([C@H](C)O)n1ncn(-c2ccc(N3CCN(c4ccc(OC[C@@H]5CO[C@@](Cn6cncn6)(c6ccc(F)cc6F)C5)cc4)CC3)cc2)c1=O`, the growth inhibition is 50.3%.
On the same count and under the same terms, to `NC(=O)c1cc(Br)ccc1OCCOc1ccccc1` belongs under 0%.
On the same count and under the same terms, to `CC1=Nc2ccc(Cl)cc2C(O)(c2ccc(C)cc2)N1CCN1CCCCC1` (stereo unspecified) belongs over 100%; to `O=C(c1[nH]nc2c1CCCC2)N1CCN(Cc2ccc3c(c2)OCO3)CC1`, 13%.
In turn, `CS(=O)(=O)Cc1nc2ccccc2oc1=O` yielded a growth inhibition of under 0%.
The same measure, in the same setting: to `CC(=O)OCC1OC([S-])C(OC(C)=O)C(OC(C)=O)C1OC(C)=O.CCP(CC)CC.[Au+]` (stereo unspecified) belongs 71.6%.
Same read-out and setting: to `Cc1ncc(-c2ccnc(Nc3ccc(S(C)(=O)=O)cc3)n2)n1C(C)C` belongs 59.4%.
As to `NCCC(O)C(=O)N[C@@H]1C[C@H](N)[C@@H](OC2O[C@H](CN)[C@@H](O)[C@H](O)[C@H]2O)[C@H](O)C1OC1O[C@H](CO)[C@@H](O)[C@H](N)[C@H]1O` (stereo partly specified), the growth inhibition was 17.2%.
For the compound `COC(=O)Nc1nc2cc(C(=O)c3ccccc3)ccc2[nH]1`, the growth inhibition is under 0%.
The same measure, in the same setting: to `COc1ccc(-c2nnc3ccc(-c4cccc(C(C)C)c4)cn23)cc1OC` belongs 3.89%.
Same read-out and setting: to `CN(C(=O)c1cc2c(-c3cncnc3)cccc2[nH]1)c1ccccc1` belongs 56.4%; to `Cc1noc(C)c1COc1cccc(C(=O)N=c2[nH]cccc2C)c1`, under 0%.
On the same count and under the same terms, to `O=C(NC1CC1)c1ccc(N2CCOc3ccc(Cl)cc32)s1` belongs 82.1%.
In turn, `N#CCN(CCCCN1CCN(c2ccc(F)cc2)CC1)C(=O)OCc1ccccc1` came in with a growth inhibition of 7.66%.
The same measure, in the same setting: to `O=C(Nc1nnc(S)s1)c1cc(Br)ccc1Cl` belongs 9.59%.
For the compound `O=C(NC1CCCCC1)N1CCN(Cc2ccc3c(c2)OCO3)CC1`, the growth inhibition was under 0%.
Compound `COc1cc(Br)cc2cc(C(=O)Nc3cccc(C(F)(F)F)c3)c(=O)oc12` came in with a growth inhibition of 6.95%.
Same read-out and setting: to `Cc1c[nH]c(CCNC(=O)c2cc(-c3ccc(Cl)cc3)cs2)n1` belongs over 100%; to `COc1cc(OC)cc(C(=O)NCC2Cc3cc(Cl)cc(-c4ccncc4)c3O2)c1` (stereo unspecified), over 100%.
In turn, `CC(=O)N1CCc2cc3nc(C)cc(C)c3cc21` came in with a growth inhibition of under 0%.
Still for that read-out and setting: to `Cc1cc(C(=O)Nc2ccc(-c3ccccc3)cc2)no1` belongs 91.1%.
`CC(=O)NC[C@@H]1CN(c2ccc(N3CCOCC3)c(F)c2)C(=O)O1` returned a growth inhibition of 11.7%.
Compound `CS(=O)(=O)N1CCC(Cn2nc(Cc3cccc4ccccc34)c3c(N)ncnc32)CC1` gave a growth inhibition of under 0%.
Compound `COc1ccc(-c2nc(-c3cccc(NC(=O)Cc4ccc(F)cc4)c3)no2)cc1OC` had a growth inhibition of 42.7%.
Still for that read-out and setting: to `Cc1nn(C(=O)Nc2cccc(C(F)(F)F)c2)c(C)c1Sc1ncccn1` belongs under 0%.
`O=C1[C@@H](Oc2ccccc2)[C@@H](c2ccc(Cl)cc2)N1CCn1cnc2c(NCc3ccccc3)ncnc21` gave a growth inhibition of 22.4%.
The same measure, in the same setting: to `CC(C(=O)N1CCCC1)N1CCN(S(=O)(=O)c2ccc(C(C)(C)C)cc2)CC1` (stereo unspecified) belongs 71%; to `NC(=O)c1cc(-c2ccsc2)ccc1OCCOc1ccccc1`, 9.01%; to `CC(=O)NCC1CN(c2ccc(-c3ccc(CNCc4cn[nH]n4)cc3)c(F)c2)C(=O)O1` (stereo unspecified), under 0%.
The same measure, in the same setting: to `Nc1cccnc1Nc1ccc(Cl)cc1` belongs under 0%; to `Cc1ccc(C(=O)Nc2ccc(S(=O)(=O)O)c3cc(S(=O)(=O)O)cc(S(=O)(=O)O)c23)cc1NC(=O)c1cccc(NC(=O)Nc2cccc(C(=O)Nc3cc(C(=O)Nc4ccc(S(=O)(=O)O)c5cc(S(=O)(=O)O)cc(S(=O)(=O)O)c45)ccc3C)c2)c1`, under 0%; to `COc1ccc(-c2nn(C(C)C)c3ncnc(N)c23)cc1OC`, 81.7%.
Still for that read-out and setting: to `O=C(CN1CCOCC1)Nc1ccc2ncnc(Nc3ccc(OCc4cccc(F)c4)c(Cl)c3)c2c1` belongs 9.8%; to `c1ccc(Oc2ccc(-c3cc(CN4CCOCC4)[nH]n3)cc2)cc1`, under 0%; to `Clc1ccc(CCNc2cc(-c3ccccc3)nc3ncnn23)cc1`, 0.487%.
